Here are results for 29 molecules from PubChem BioAssay (Tox21).

Experiment [1] is described as follows: qHTS assay to identify small molecule antagonists of the estrogen related receptor (ERR) signaling pathway from Tox21 library - cell viability counter screen (AID 1224834). Note: nearly all actives have a fitted effect of over 30% in size. The procedure, abridged:
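After 17.5 h of compound exposure at 37 C, ERR cells are incubated with CellTiter-Fluor for 30 min and fluorescence intensity serves as the viability measure.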
For orientation: qHTS replaces the single test concentration by a dilution series.

The target in experiment [2] is Luciferin 4-monooxygenase (Photinus pyralis) (UniProt P08659). As to the kind of experiment: qHTS assay to identify small molecule inhibitors of firefly luciferase (AID 1224835). Note: series mostly up to about 120 µM; nearly all actives have a fitted effect of over 25% in size. The procedure, abridged: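 Biochemical qHTS: compounds run as interplate titrations against purified firefly enzyme, with D-luciferin and ATP each at its KM concentration. Light output recorded by CCD imaging.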

Experiment [3] can be described thus: qHTS assay to identify small molecule agonists of the constitutive androstane receptor (CAR) signaling pathway - cell viability counter screen (AID 1224836). Note: series mostly up to about 92 µM; nearly all actives have a fitted effect of over 45% in size. The procedure, abridged:
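Compound titrations (15 concentrations) went onto HepG2-CYP2B6-hCAR cells 4 h after seeding, alongside PK11195 at a final 0.75 uM; a 23 h, 37 C/5% CO2 incubation preceded CellTiter-Fluor viability measurement.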

Experiment [4] deals with Nuclear receptor subfamily 1 group I member 3 (Homo sapiens) (UniProt Q14994). Nature of the experiment: qHTS assay to identify small molecule antagonists of the constitutive androstane receptor (CAR) signaling pathway (AID 1224838).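 Note: HepG2 cells stably expressing hCAR with CYP2B6 luciferase reporter stimulated by CITCO; nearly all actives have a fitted effect of over 40% in size.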 In outline: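 Cell line: HepG2 double-stable for hCAR and CYP2B6-2.2kb reporter. Agonist: CITCO, 50 nM final. Compounds: 15 concentrations, 24 h, 37 C. Detection: ONE-Glo luminescence.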

The target is the same in experiment [5]. As to the kind of experiment: qHTS assay to identify small molecule agonists of the constitutive androstane receptor (CAR) signaling pathway (AID 1224839).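 For activation: HepG2 cells stably carrying human CAR and a CYP2B6 luciferase reporter; series mostly up to about 92 µM.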 Note: nearly all actives have a fitted effect of over 15% in size. Note: potency is the fitted concentration of half-maximal effect. The procedure, abridged:
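In this screen, CAR-driven CYP2B6 promoter activity is measured by luminescence in HepG2-CYP2B6-hCAR cells after 24 h with test compounds and 0.75 uM PK11195 (final concentration).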

A short description of experiment [6]: qHTS assay to identify small molecule antagonists of the estrogen related receptor signaling pathway with the pleiotropic PPARgamma coactivator (PGC) from Tox21 10K library - cell viability counter screen (AID 1224840; active = well fitted cell-killing curve with a large enough effect in the repeat runs, not every such curve was filed as active; note: nearly all actives have a fitted effect of over 40% in size). In outline: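 Following seeding of 2,000 PGC/ERR cells/well and 6 hours' incubation, test compounds were delivered in DMSO. The plates then sat 17.5 hours at 37 C before a fluorogenic live-cell protease reagent (CellTiter-Fluor) was read after 30 min.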

Experiment [7] is described as follows: qHTS assay to identify small molecule antagonists of the estrogen related receptor signaling pathway with the pleiotropic PPARgamma coactivator (PGC) from Tox21 10K library (AID 1224841; call rule not given here; note: series mostly up to about 92 µM; actives are mostly falling curves and most rising ones were filed inactive; nearly all actives have a fitted effect of over 50% in size). The procedure, abridged: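 qHTS antagonist format: PGC/ERR cells, 2k/well, compound in DMSO by pin transfer after 6 h attachment, 18 h treatment at 37 C, One-Glo luminescence read at 30 min.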

Experiment [8] can be described thus: qHTS assay to identify small molecule agonists of the estrogen related receptor signaling pathway with the pleiotropic PPARgamma coactivator (PGC) from Tox21 10K library (AID 1224842). Note: nearly all actives have a fitted effect of over 15% in size. In outline: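 PGC/ERR reporter cell line, 2,000 cells per well, incubated 6 h at 37 C before 23 nL compound in DMSO was added. After 18 h at 37 C, One-Glo luminescence read following 30 min at room temperature.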

Experiment [9] deals with Thyrotropin receptor (Homo sapiens) (UniProt P16473). As to the kind of experiment: qHTS assay to identify small molecule agonists of the thyroid stimulating hormone receptor (TSHR) signaling pathway (AID 1224843; calls by dose curve; note: nearly all actives have a fitted effect of over 45% in size). In outline: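 TSHR-HEK293 cells in agonist mode, 30 min room-temperature step, then cAMP measured by competitive HTRF (cAMP-d2 with anti-cAMP cryptate) after 1 h at room temperature. Tested at 15 concentrations in triplicate.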

Experiment [10] in a line: qHTS assay to identify small molecule antagonists of the constitutive androstane receptor (CAR) signaling pathway - cell viability counter screen (AID 1224837). Note: series mostly up to about 92 µM; nearly all actives have a fitted effect of over 45% in size. In outline: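 Counter screen run in HepG2-CYP2B6-hCAR cells: 4 hr settle, compound titration (15 concentrations) with 50 nM CITCO, 23 hr at 37 C/5% CO2, CellTiter-Fluor fluorescence.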

SMILES strings stand for the structures. Records with an inconclusive call do not appear. Unmarked numbers belong to inactive results. Active and inactive are the calls of the source. Unless noted, calls come from the whole dose curve; as a rule, active = well fitted curve in the direction sought with a large enough effect in the repeat runs; inconclusive = weak or mixed curves; inactive = no such curve, though single readings can be large; an effect the other way counts as inactive or inconclusive.
% is set by controls: 0 for no effect and ±100 for the full control effect.

Luciferin 4-monooxygenase (Photinus pyralis), sequence (P08659 whole entry, looked up): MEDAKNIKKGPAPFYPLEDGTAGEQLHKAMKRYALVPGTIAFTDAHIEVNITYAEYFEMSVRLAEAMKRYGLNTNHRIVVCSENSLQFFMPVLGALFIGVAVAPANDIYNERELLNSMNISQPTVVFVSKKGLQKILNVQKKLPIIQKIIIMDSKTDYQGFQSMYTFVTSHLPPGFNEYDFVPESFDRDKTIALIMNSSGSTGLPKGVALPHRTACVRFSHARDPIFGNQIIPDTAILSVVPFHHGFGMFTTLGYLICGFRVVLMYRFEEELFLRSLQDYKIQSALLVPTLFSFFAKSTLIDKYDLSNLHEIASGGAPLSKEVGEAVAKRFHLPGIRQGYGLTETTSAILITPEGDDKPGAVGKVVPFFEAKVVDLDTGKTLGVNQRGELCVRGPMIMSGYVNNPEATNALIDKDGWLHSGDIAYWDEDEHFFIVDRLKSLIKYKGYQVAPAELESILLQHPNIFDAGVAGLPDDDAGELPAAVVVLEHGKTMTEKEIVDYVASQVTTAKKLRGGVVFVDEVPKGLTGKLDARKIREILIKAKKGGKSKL
Thyrotropin receptor (Homo sapiens), sequence (P16473 whole entry, looked up): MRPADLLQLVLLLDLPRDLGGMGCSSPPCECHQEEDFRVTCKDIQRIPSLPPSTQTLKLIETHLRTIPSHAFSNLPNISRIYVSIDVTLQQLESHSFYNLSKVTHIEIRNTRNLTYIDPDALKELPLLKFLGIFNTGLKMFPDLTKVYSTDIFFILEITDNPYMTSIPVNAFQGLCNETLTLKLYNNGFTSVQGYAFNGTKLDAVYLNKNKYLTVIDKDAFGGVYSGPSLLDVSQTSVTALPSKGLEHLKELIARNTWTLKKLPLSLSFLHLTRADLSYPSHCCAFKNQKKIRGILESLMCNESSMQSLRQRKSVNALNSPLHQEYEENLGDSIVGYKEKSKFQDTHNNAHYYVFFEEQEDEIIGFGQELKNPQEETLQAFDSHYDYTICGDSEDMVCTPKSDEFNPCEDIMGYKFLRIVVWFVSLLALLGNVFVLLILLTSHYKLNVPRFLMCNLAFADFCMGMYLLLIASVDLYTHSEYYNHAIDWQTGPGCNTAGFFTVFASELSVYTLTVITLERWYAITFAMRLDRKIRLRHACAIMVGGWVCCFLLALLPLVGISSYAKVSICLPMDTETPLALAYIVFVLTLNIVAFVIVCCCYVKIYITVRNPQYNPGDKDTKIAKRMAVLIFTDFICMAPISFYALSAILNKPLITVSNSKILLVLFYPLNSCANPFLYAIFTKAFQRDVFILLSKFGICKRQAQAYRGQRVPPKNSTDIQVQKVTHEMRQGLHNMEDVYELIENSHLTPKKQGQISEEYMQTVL
Nuclear receptor subfamily 1 group I member 3 (Homo sapiens), sequence (Q14994 whole entry, looked up): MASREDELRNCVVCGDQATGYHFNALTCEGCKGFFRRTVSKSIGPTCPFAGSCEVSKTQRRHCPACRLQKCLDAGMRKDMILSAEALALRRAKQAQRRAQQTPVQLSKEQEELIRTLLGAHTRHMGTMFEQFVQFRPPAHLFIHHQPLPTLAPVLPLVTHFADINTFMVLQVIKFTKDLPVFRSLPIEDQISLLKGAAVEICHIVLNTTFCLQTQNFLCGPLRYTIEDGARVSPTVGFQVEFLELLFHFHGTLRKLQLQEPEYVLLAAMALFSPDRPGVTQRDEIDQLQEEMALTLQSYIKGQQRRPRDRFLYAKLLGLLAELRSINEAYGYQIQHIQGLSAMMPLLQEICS

For the molecule `CCC(CC)(CNC(=O)CCCO)c1cccc(OC)c1`, the Potency result in experiment [1], in [2], in experiment [3], in experiment [4], in experiment [5] and in experiment [6] was “inactive” in each case. Besides, the Potency result in experiment [7] and in experiment [8] was “inactive” each time.
Take `ClCC1CO1` (stereo not given): the Potency result in experiment [1], in experiment [2], in [3], in [4], in experiment [5] and in experiment [6] was “inactive” in each case. The Potency entry in experiment [7], in experiment [8] and in [9] was “inactive” in each case.
Consider `CCC1(c2cccc(O)c2)CCCCN(C)C1` (stereo not given), for which the Potency entry in experiment [1], in [2], in experiment [3], in experiment [10], in experiment [6] and in [9] was “inactive” each time.
In the case of `CCCCS(=O)(=O)Cl`, the Potency result in experiment [1], in [2], in experiment [3], in experiment [4], in [5] and in experiment [7] was “inactive” each time. Further, the Potency result in [8] and in [9] was “inactive” throughout.
`CCNP(=S)(OC)O/C(C)=C/C(=O)OC(C)C` (stereo not given): the Potency entry in [1], in experiment [2], in experiment [3], in experiment [4] and in [6] was “inactive” each time. Moreover, the Potency in experiment [5] was 27.3 µM (active).
Take `C=CCc1cc(OC)c2c(c1)OCO2`: the Potency entry in [1], in experiment [2], in experiment [3], in [4], in experiment [5] and in experiment [9] was “inactive” in each case.
`CCOc1cc(OP(=S)(OC)OC)nc(CC)n1`: the Potency result in [1], in experiment [2], in experiment [3], in [10] and in experiment [9] was “inactive” each time.
Consider `CCC1(c2ccccc2)CCC(=O)NC1=O` (stereo not given), for which the Potency result in experiment [1], in [2], in [3], in experiment [10], in experiment [6] and in [9] was “inactive” in each case.
As to `[P]#[In]`, the Potency result in experiment [1], in experiment [2], in [3], in [4], in experiment [5] and in experiment [6] was “inactive” in each case. Besides, the Potency result in experiment [7], in [8] and in experiment [9] was “inactive” each time.
Take `CCOC(=O)c1ncn2c1CN(C)C(=O)c1c(I)cccc1-2`: the Potency entry in experiment [1], in experiment [2], in experiment [3], in experiment [10], in experiment [6] and in experiment [9] was “inactive” each time.
Take `CC(=NC#N)N(C)Cc1ccc(Cl)nc1`: the Potency entry in [1], in experiment [2], in experiment [3], in [10], in experiment [6] and in experiment [9] was “inactive” throughout.
For the molecule `CCOP(=S)(OCC)SCCl`, the Potency entry in experiment [1], in experiment [2], in [3], in [10], in experiment [6] and in experiment [9] was “inactive” throughout.
For `COP(=O)(OC)O/C(C)=C/C(=O)N(C)C`, the Potency entry in experiment [1], in experiment [2], in experiment [3], in [10], in [7] and in [8] was “inactive” each time.
`COC(=O)c1ccccc1CS(=O)(=O)NC(=O)Nc1nc(OC)cc(OC)n1`: the Potency entry in experiment [1], in experiment [2], in experiment [3], in [4], in experiment [5] and in [6] was “inactive” throughout. Besides, the Potency result in experiment [7], in [8] and in experiment [9] was “inactive” in each case.
`CNC(=O)Oc1cc(C)c(N(C)C)c(C)c1`: the Potency result in experiment [1], in experiment [2], in [3], in [10], in experiment [7] and in experiment [8] was “inactive” throughout.
Regarding `CCNc1nc(Cl)nc(NC(C)(C)C)n1`, the Potency result in [1], in experiment [2], in experiment [3], in [4] and in experiment [6] was “inactive” in each case.
`CC(=O)OCC1=C(C(=O)O)N2C(=O)[C@@H](N)[C@H]2SC1`: the viability change, negative = cytotoxic is 3.81% [at 19 µM] in experiment [1], 12.6% [at 19 µM] in experiment [3] and 9.03% [at 19 µM] in experiment [6]. Further, in experiment [2], the activity change, negative = inhibition was 5.1% [at 23.6 µM]. In addition, the activity, negative = inhibition in experiment [4] was 0.319% [at 19 µM]; in experiment [7] it was -8.84% [at 19 µM]. For the same molecule, the activation in experiment [5] is 4.04% [at 19 µM]; in [8], -2.61% [at 19 µM]; in experiment [9], 9.8% [at 19 µM].
Turning to `CCCCCCCCBr`, the Potency result in [1], in experiment [2], in experiment [3], in experiment [10], in [6] and in experiment [9] was “inactive” in each case.
`CC(C)N(Cc1ccccc1)C(=O)C(C)(C)C`: the Potency result in experiment [1], in experiment [2], in [3], in experiment [4], in [6] and in experiment [9] was “inactive” in each case.
In the case of `CC(C)(O)C(Cl)(Cl)Cl`, the Potency entry in [1], in [2], in experiment [3], in [10], in [6] and in experiment [9] was “inactive” throughout.
For `Clc1ccc(C(Cl)(Cl)Cl)cn1`, the Potency result in experiment [1], in [2], in [3], in experiment [6] and in experiment [9] was “inactive” in each case.
Turning to `C[C@@H](N)[C@@H](O)c1ccccc1`, the Potency entry in experiment [1], in experiment [2], in experiment [3], in [5] and in experiment [9] was “inactive” in each case.
For the molecule `C=CCC1(C(C)CC)C(=O)NC(=O)NC1=O` (stereo not given), the Potency result in experiment [1], in experiment [2], in experiment [10], in experiment [4], in experiment [5] and in experiment [6] was “inactive” throughout.
Consider `NC(=O)OCCCc1ccccc1`, for which the Potency result in experiment [1], in experiment [2], in experiment [10] and in [6] was “inactive” throughout.
Turning to `c1ccc2c(c1)CCNC2`, the Potency result in experiment [1], in [2], in experiment [10], in experiment [5], in experiment [6] and in experiment [7] was “inactive” in each case. Besides, the Potency result in experiment [8] and in [9] was “inactive” each time.
In the case of `CCN[C@@H](C)Cc1cccc(C(F)(F)F)c1`, the Potency result in experiment [1], in experiment [2], in [10], in [5], in experiment [6] and in experiment [9] was “inactive” in each case.
For `CC(O)CCl` (stereo not given), the Potency entry in experiment [1], in [2], in experiment [10], in experiment [4], in [6] and in experiment [9] was “inactive” throughout.
With `CCCCCCCCSC(=O)Oc1cc(Cl)nnc1-c1ccccc1`, the Potency result in experiment [1], in [2] and in experiment [10] was “inactive” each time.
As to `OP(O)c1ccccc1`, the Potency result in experiment [1], in experiment [2], in experiment [10], in experiment [5], in experiment [6] and in experiment [7] was “inactive” throughout. Also, the Potency entry in [8] and in experiment [9] was “inactive” in each case.
